The results in this text go back to PubChem BioAssay (Tox21).

Test [1] can be described thus: A CellTox Green Cytotoxicity Assay to monitor cytotoxicity in HEK293 cells - 32 hour (AID 1224881). Also: nearly all actives have a fitted effect of over 40% in size. A digest of the protocol: (§1)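 Cells (HEK293, 600/well) and dye reagent are dispensed together. After 5 h at 37 C, 23 nL compound is pinned in. Plates stay at 37 C for 40 h with fluorescence read at 0h, 8h, 16h, 24h, 32h and 40h.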
A short description of test [2]: A CellTox Green Cytotoxicity Assay to monitor cytotoxicity in HepG2 cells - 0 hour (AID 1224882). Also: nearly all actives have a fitted effect of over 35% in size. A digest of the protocol: (§2)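 Cells and non-lytic dye reagent are dispensed together (600 HepG2 cells/well) and incubated 5 h before DMSO compound transfer. Kinetic fluorescence is then recorded in the same wells during 40 h at 37 C.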
Test [3] in a line: A CellTox Green Cytotoxicity Assay to monitor cytotoxicity in HepG2 cells - 32 hour (AID 1224883). Also: nearly all actives have a fitted effect of over 50% in size. A digest of the protocol: as §2
Test [4] can be described thus: qHTS RealTime-Glo MT Cell Viability Assay in HEK293 cells - 24 hour (AID 1224886). Also: top concentration of the series differs between compounds; nearly all actives have a fitted effect of over 50% in size. A digest of the protocol:
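Reads taken at 0, 8, 16, 24, 32 and 40 h from the same wells. HEK293 cells (600/well) carried RealTime-Glo reagents from seeding, with compound added after a 5 h settle at 37 C.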

The nature of test [5]: qHTS RealTime-Glo MT Cell Viability Assay in HEK293 cells - 8 hour (AID 1224887). Also: top concentration of the series differs between compounds; nearly all actives have a fitted effect of over 50% in size. A digest of the protocol: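 Real-time viability in HEK293: signal arises when living cells convert a prosubstrate for NanoLuc in the medium, so luminescence tracks viable cell number. Compound (23 nL, DMSO) added 5 h post-seeding; kinetic reads at 0–40 h, 37 C.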
In general terms: Quantitative high-throughput screening tests each substance at several concentrations.

The nature of test [6]: qHTS RealTime-Glo MT Cell Viability Assay in HepG2 cells - 0 hour (AID 1224889). Also: nearly all actives have a fitted effect of over 50% in size. In a few lines:
(§3)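 HepG2 suspension premixed with RealTime-Glo reagents is plated at 600 cells per well and left 5 h at 37 C/5% CO2. Compounds in DMSO then go in, and bioluminescence reflecting viable cell number is recorded over 40 h.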

Test [7] in a line: A CellTox Green Cytotoxicity Assay to monitor cytotoxicity in HepG2 cells - 8 hour (AID 1224890). Also: nearly all actives have a fitted effect of over 45% in size. In a few lines: as §2
Test [8] in a line: qHTS assay to identify small molecule antagonists of the estrogen receptor alpha (ER-alpha) signaling pathway using the BG1 cell line in the presence of 0.1 nM 17-beta-estradiol - cell viability counter screen (AID 1259241). Also: nearly all actives have a fitted effect of over 40% in size. A digest of the protocol: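 Cells were plated and left 24 hr, compounds in DMSO were pinned in, 17beta-estradiol was added to 0.1 nM final, and after 22 hr CellTiter-Fluor reagent was added for 30 min before fluorescence was read.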

The nature of test [9]: qHTS assay to identify small molecule antagonists of the androgen receptor (AR) signaling pathway using the MDA cell line in the presence of 0.5 nM R1881 - cell viability counter screen (AID 1259242). Also: nearly all actives have a fitted effect of over 45% in size. A digest of the protocol:
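Steps: plate MDA-kb2 cells, rest 5 hr at 37C without CO2; pin in compounds in DMSO; add R1881 to 0.5 nM final; incubate 16 hr; add CellTiter-Fluor, 30 min; read fluorescence.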

In test [10] the target is Estrogen receptor (Homo sapiens) (UniProt P03372). Kind of test: qHTS assay to identify small molecule antagonists of the estrogen receptor alpha (ER-alpha) signaling pathway using the BG1 cell line in the presence of 0.1 nM 17-beta-estradiol (AID 1259244). Also: nearly all actives have a fitted effect of over 50% in size. Also: potency is read from the fitted curve at half-maximal effect. In a few lines: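 Antagonist mode: compounds in DMSO are pinned onto VM7Luc4E2 reporter cells, 0.1 nM final 17beta-estradiol is added, and after 22 h at 37C luciferase luminescence is measured with ONE-Glo.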

The nature of test [11]: qHTS assay to identify small molecule HDAC inhibitors (AID 1259364).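 Also: wild-type HCT-116 cells with endogenous class I/II HDAC activity; top concentration of the series differs between compounds; nearly all actives have a fitted effect of over 45% in size.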 In a few lines: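 Cells (HCT-116, wild type) are seeded at 1,500 per well, incubated overnight, treated with compound in DMSO for 2 hr, then developed with HDAC-Glo I/II reagent for 30 min at room temperature.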
Test [12] in a line: qHTS assay to identify small molecule HDAC inhibitors - cell viability counter screen (AID 1259365). In a few lines:
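Counter screen in wild-type HCT-116 cells: compounds dissolved in DMSO are pin-transferred onto overnight-plated cells and left 2hr at 37C. ATP-based CellTiter-Glo luminescence then measures viable cells.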

The nature of test [13]: qHTS assay to identify small molecule agonists of the sonic hedgehog signaling (Shh) pathway - cell viability counter screen (AID 1259366). Also: nearly all actives have a fitted effect of over 50% in size. Also: potency is read from the fitted curve at half-maximal effect. A digest of the protocol: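 Cells are plated at 2,000 per well and left 4hr at 37C, 5% CO2 before compound addition. After 23hr of treatment, CellTiter-Fluor reagent is added for 1hr at 37C and fluorescence is measured.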
Test [14] can be described thus: qHTS assay to identify small molecule antagonists of the sonic hedgehog signaling (Shh) pathway - cell viability counter screen (AID 1259367). Also: nearly all actives have a fitted effect of over 55% in size. Also: potency is read from the fitted curve at half-maximal effect. In a few lines: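 CellTiter-Fluor signal in conditioned medium-stimulated 3T3 Gli1-Luc cells, 23 hr compound exposure, 37C.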
Test [15] can be described thus: qHTS assay to identify small molecule agonists of the sonic hedgehog signaling (Shh) pathway (AID 1259368; calls by dose curve;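 also: NIH/3T3-derived 3T3Gli1-Luc cells carrying a stable Gli1-driven firefly luciferase reporter; series mostly up to about 92 µM; nearly all actives have a fitted effect of over 15% in size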). In a few lines:
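Cells of a mouse NIH/3T3 clone stably expressing luciferase under the Gli1 transcriptional response element are exposed to test chemicals for 24 hr at 37 C. Pathway activation is detected as a rise in luminescence.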

Test [16] can be described thus: A CellTox Green Cytotoxicity Assay to monitor cytotoxicity in HEK293 cells - 8 hour (AID 1224884). Also: nearly all actives have a fitted effect of over 35% in size. In a few lines:
as §1

Test [17] can be described thus: qHTS RealTime-Glo MT Cell Viability Assay in HepG2 cells - 16 hour (AID 1224885). Also: nearly all actives have a fitted effect of over 50% in size. A digest of the protocol: as §3
Test [18] can be described thus: A CellTox Green Cytotoxicity Assay to monitor cytotoxicity in HEK293 cells - 16 hour (AID 1224888). Also: nearly all actives have a fitted effect of over 35% in size. In a few lines:
as §1

Results filed as inconclusive are left out. Calls of active or inactive are those of the source. Unless noted, calls follow the shape of the dose curve; as a rule, active = well fitted curve in the direction sought with a large enough effect in the repeat runs; inconclusive = weak or mixed curves; inactive = no such curve, though single readings can be large; an effect the other way counts as inactive or inconclusive.

Sequence of Estrogen receptor (Homo sapiens) (P03372 whole entry, looked up): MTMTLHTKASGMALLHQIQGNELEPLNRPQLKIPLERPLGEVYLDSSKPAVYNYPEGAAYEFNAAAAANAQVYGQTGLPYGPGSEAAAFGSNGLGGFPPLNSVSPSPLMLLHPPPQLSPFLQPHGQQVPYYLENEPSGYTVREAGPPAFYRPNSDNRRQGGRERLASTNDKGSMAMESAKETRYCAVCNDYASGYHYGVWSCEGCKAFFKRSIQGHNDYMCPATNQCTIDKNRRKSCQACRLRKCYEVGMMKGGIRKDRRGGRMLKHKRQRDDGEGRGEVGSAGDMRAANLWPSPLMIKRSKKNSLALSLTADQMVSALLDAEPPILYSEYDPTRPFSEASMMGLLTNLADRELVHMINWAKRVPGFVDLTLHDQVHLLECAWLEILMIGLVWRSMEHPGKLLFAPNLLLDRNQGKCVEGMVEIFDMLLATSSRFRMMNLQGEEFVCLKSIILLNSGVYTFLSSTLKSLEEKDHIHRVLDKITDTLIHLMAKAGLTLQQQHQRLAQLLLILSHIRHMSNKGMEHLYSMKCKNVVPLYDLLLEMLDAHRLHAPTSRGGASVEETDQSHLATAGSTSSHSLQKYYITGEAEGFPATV

Take `OCCBr`: the Potency result in test [1], in test [3], in test [4], in test [5], in [6] and in test [7] was “inactive” in each case. For the same compound, the Potency entry in test [10], in [11], in test [13] and in [14] was “inactive” in each case. Further, the outcome in [2], in test [8], in [9], in test [12] and in [15] was inactive.
Take `COC(C)(C)C`: the Potency entry in test [1], in [3], in test [16], in test [17], in [4] and in test [5] was “inactive” throughout. Moreover, the Potency entry in test [18], in test [6], in [7], in [11], in [13] and in test [14] was “inactive” in each case. In addition, the result in [8], in [9], in test [12] and in test [15] was inactive.
On to `CC(C=O)Cc1ccc2c(c1)OCO2` (stereo not given), for which the Potency entry in test [1], in test [3], in [17], in test [5], in test [18] and in [6] was “inactive” in each case. Besides, the Potency entry in test [7], in test [11], in [13] and in [14] was “inactive” throughout. Also, the outcome in [2], in test [8], in [9], in test [12] and in test [15] was inactive.
Consider `CC(C1CC1)C(O)(Cn1cncn1)c1ccc(Cl)cc1` (stereo not given), for which the Potency entry in test [1], in test [3], in [17], in test [5], in [18] and in test [6] was “inactive” throughout. Moreover, the Potency result in [7], in test [11], in [13] and in [14] was “inactive” throughout. The result in [2], in [8], in [9], in [12] and in test [15] was inactive.
Regarding `CC(CC(C#N)(c1ccccc1)c1ccccc1)N(C)C` (stereo not given), the Potency entry in [1], in [16], in [17], in [5], in [6] and in test [7] was “inactive” each time. Further, the Potency result in [11] is “inactive”. The compound was classed as inactive in test [2], in [8], in [9], in test [12] and in test [15].
In the case of `COC(=O)c1ccccc1S(=O)(=O)NC(=O)N(C)c1nc(C)nc(OC)n1`, the Potency entry in test [1], in test [3], in test [4], in [5], in test [18] and in test [6] was “inactive” each time. The Potency entry in [7], in test [10], in test [11] and in [13] was “inactive” in each case. Also, the call in test [2], in test [8], in [9], in [12] and in [15] was inactive.
As to `CC(=O)C(Cl)Cl`, the Potency entry in test [1], in [17], in [4], in test [5], in [18] and in test [6] was “inactive” each time. For the same compound, the Potency entry in [7], in test [10], in test [11] and in test [13] was “inactive” throughout. Besides, the compound was classed as inactive in test [2], in test [8], in [9], in test [12] and in test [15].
For `CC1=C(C(=O)Nc2ccccc2)S(=O)(=O)CCO1`, the Potency entry in [1], in test [3], in [17], in test [5], in test [18] and in test [6] was “inactive” throughout. Moreover, the Potency entry in [7] and in test [11] was “inactive” throughout. For the same compound, the call in [2], in [8], in [9], in test [12] and in test [15] was inactive. Moreover, the Potency is 48.5 µM (active) in test [10], 21.7 µM (active) in test [13] and 27.3 µM (active) in [14].
As to `ClC(Cl)C(Cl)Cl`, the Potency entry in test [1], in [16], in test [4], in [5], in test [18] and in [6] was “inactive” each time. In addition, the Potency entry in [7], in test [10], in test [11], in [13] and in [14] was “inactive” each time. Further, the compound was called inactive in test [2], in test [8], in [9], in [12] and in test [15].
